Drawing on ChEMBL document CHEMBL1157539, “Thousands of chemical starting points for antimalarial lead identification” (Nature, 2010), this text covers Inhibition for 60 compounds.

What all share (assay type): functional
For assay [1], the system named is Plasmodium falciparum. The experiment in a line: GSK_TCMDC: Inhibition of Plasmodium falciparum 3D7 in whole red blood cells, using parasite LDH activity as an index of growth. Test compounds present at 2uM.
Assay [2] has as its system Plasmodium falciparum. The experiment in a line: GSK_TCMDC: Inhibition of Plasmodium falciparum Dd2 in whole red blood cells, using parasite LDH activity as an index of growth. Test compounds present at 2uM.
For assay [3], the system named is HepG2. The experiment in a line: GSK_TCMDC: Percent inhibition of human HepG2 cell line. Test compounds present at 10uM.

As a reminder, the Inhibition is how much of the control response was suppressed. Turning to `O=C(O)C(F)(F)F.O=S(=O)(NCCN1CCCC1)c1ccc(-c2ccccc2CNC2Cc3ccccc3C2)cc1`, the Inhibition in assay [1] is on record as 95%; in assay [2], 67%; in assay [3], 19%.
For `CC1CCCN(S(=O)(=O)c2cc(Br)cc3c2N(C(=O)C2CC2)CC3)C1` (stereo not given), the Inhibition in assay [1] is recorded as 83%; in assay [2] it was 70%; in assay [3] it was 0%.
Regarding `COc1cc(C2CCCCC2)c(OC)cc1CC1c2cc(O)c(Cl)cc2CCN1C.Cl` (stereo not given), the Inhibition is on record as 100% in assay [1], 100% in assay [2] and 12% in assay [3].
Consider `COc1ccc(-c2cnc3ccc(NC4CCC(O)CC4)nn23)cn1` (stereo not given), for which the Inhibition in assay [1] was 98%; in assay [2] it was 73%; in assay [3], 54%.
On to `CCn1c(-c2nonc2N)nc2c(-c3ccccc3)ncc(OCCCNCCCN3CCOCC3)c21.O=C(O)C(F)(F)F`, for which the Inhibition in assay [1] was determined as 100%; in assay [2], 91%; in assay [3], 28%.
In the case of `O=C(O)C(F)(F)F.O=C1OC2(CN1CC1CCN(Cc3ccc(-n4ccnc4)cc3)C1)c1ccccc1-c1ccccc12` (stereo not given), the Inhibition is recorded as 96% in assay [1], 0% in assay [2] and 25% in assay [3].
Taken in the same sequence, the figures for `COc1ccc(C(=O)N2CCC3(CC2)C(=O)N(CC(=O)NCC2CCCCC2)CN3c2ccccc2)c(OC)c1` were 100%, 99% and 6%.
Consider `CN1CCN(c2ccnc3ccc(NC(=O)Nc4ccc(-c5ccncc5)c(C(F)(F)F)c4)cc23)CC1`, for which the Inhibition is recorded as 99% in assay [1], 99% in assay [2] and 12% in assay [3].
`O=C(O)C(F)(F)F.OC1CCCN(Cc2ccc(-c3ccc(-c4nc5ccccc5[nH]4)cc3)cc2)C1` (stereo not given): the Inhibition is listed as 100% in assay [1], 77% in assay [2] and 46% in assay [3].
Turning to `CN1CCN(CC(O)CNC(=O)Nc2ccc(Cl)cc2)CC1.O=C(O)C(F)(F)F` (stereo not given), the Inhibition is given as 99% in assay [1], 98% in assay [2] and 1% in assay [3].
Turning to `Br.COc1cccc(OC)c1OCCCON1C(=N)N=C(N)NC1(C)C`, the Inhibition in assay [1] stood at 95%; in assay [2], 96%; in assay [3] it was 53%.
With `CC(C)c1ccc(N(CC(=O)N/N=C/c2ccc(C(F)(F)F)cc2)S(=O)(=O)c2ccc(C(F)(F)F)cc2)cc1`, the Inhibition in assay [1] is on record as 91%; in assay [2] it was 44%; in assay [3], 2%.
For the compound `COC(=O)C(C)(C)Cc1c(SC(C)(C)C)c2cc(C(C)C)ccc2n1Cc1ccc(Cl)cc1`, the Inhibition in assay [1] is reported as 96%; in assay [2], 96%; in assay [3], 0%.
As to `Cc1cc(NC(=O)Nc2ccc3nc(C)oc3c2)c2cc(Cl)ccc2n1`, the figures for the Inhibition in assay [1], in assay [2] and in assay [3] were 100%, 57% and 0%, respectively.
With `O=C(Cn1c(CCc2cccc(F)c2F)cc(=O)c2ccccc21)N(CCN1CCCCC1)Cc1ccc(-c2ccc(C(F)(F)F)cc2)cc1.O=C(O)C(O)C(O)C(=O)O`, the Inhibition is 100% in assay [1], 59% in assay [2] and 9% in assay [3].
For `COc1ccc(CNCc2ccsc2)cc1-c1ccc(OC)c(S(=O)(=O)NCCN2CCCC2)c1.O=C(O)C(F)(F)F`, in that order: 97%, 62% and 18%.
For `COc1ccc(CCNC(=O)c2cc3c(=O)n4cccc(C)c4nc3n(C)c2=N)cc1`, in that order: 99%, 99% and 22%.
Consider `O=C(c1ccco1)N1CCN(c2ccc([N+](=O)[O-])c(NC3CC3)c2)CC1`, for which the Inhibition stood at 100% in assay [1], 99% in assay [2] and 0% in assay [3].
As to `O=C(Cn1c(CCc2cccc(F)c2F)nc(=O)c2cccnc21)N(Cc1ccc(-c2ccc(C(F)(F)F)cc2)cc1)C1CCN(C2CCOCC2)CC1.O=C(O)C(O)C(O)C(=O)O`, the Inhibition is listed as 94% in assay [1], 67% in assay [2] and 100% in assay [3].
`CN1CCC(N(Cc2ccc(-c3ccc(Cl)cc3)cc2)C(=O)Cn2c(CCc3cccc(F)c3F)cc(=O)c3ccccc32)CC1.O=C(O)C(O)C(O)C(=O)O`: the Inhibition in assay [1] is listed as 97%; in assay [2], 88%; in assay [3], 93%.
For `CC(C)COc1ccc(Cl)cc1Cc1nc(-c2nc3cccc(CN4CCN(C)CC4)c3[nH]2)cs1`, the Inhibition in assay [1] worked out at 99%; in assay [2], 30%; in assay [3] it was 15%.
Consider `Nc1nccc2ccc(-c3cccc(OCc4ccccc4)c3)cc12.O=C(O)C(F)(F)F`, for which the Inhibition in assay [1] came out at 100%; in assay [2], 81%; in assay [3] it was 47%.
For `Br.CC1(C)NC(N)=NC(=N)N1OCCCO`, in that order: 96%, 0% and 27%.
Regarding `CCOc1ccc2nc(NC(=O)c3csnn3)sc2c1`, the Inhibition in assay [1] was 100%; in assay [2], 98%; in assay [3], 6%.
For `COc1ccc2nc3ccccc3c(NCCN3CCN(C)CC3)c2c1`, the Inhibition came to 81% in assay [1], 10% in assay [2] and 11% in assay [3].
On to `CC(CN1CCN(C)CC1)C(=O)Nc1cccc(-c2ccc(-c3nc4cc(C(F)(F)F)ccc4[nH]3)cc2)c1` (stereo not given), for which the Inhibition in assay [1] is 100%; in assay [2], 98%; in assay [3], 11%.
For `CC(C)(C)OC(=O)NCC(=O)N(Cc1ccccc1)Cc1ccccc1`, in that order: 97%, 93% and 0%.
For `COc1ccc(-c2ccc(NC(=O)c3ccc(C#N)cc3)cc2)cc1CN1CCCN(C)CC1.O=C(O)C(F)(F)F`, in that order: 99%, 75% and 27%.
Turning to `CC(Cc1ccc(NC(=O)c2ccc(CC(C)NCc3ccc(Cl)cc3)cc2)cc1)NCCc1cccc(Cl)c1` (stereo not given), the Inhibition in assay [1] is 100%; in assay [2], 75%; in assay [3] it was 95%.
With `COc1ccc(C2C(C(=O)Nc3ccc(C)c(F)c3)c3cc(OC)c(OC)cc3C(=O)N2C)cc1` (stereo not given), the values for the Inhibition in assay [1], in assay [2] and in assay [3] were 81%, 26% and 6%, respectively.
For `Cc1cc(NCCC(=O)Nc2ccccc2)nc(NCc2ccccc2C)n1.O=C(O)C(F)(F)F`, the results for the Inhibition in assay [1], in assay [2] and in assay [3] were 100%, 57% and 6%, respectively.
As for `COC(=O)Cn1c2ccccc2c2c(N)c(C(=O)OC)c(C)nc21`, the Inhibition in assay [1] stood at 93%; in assay [2], 1%; in assay [3] it was 0%.
With `Cc1ccc(NC(=O)c2ccnc(N3CCN(c4ccncc4)CC3)c2)cc1F.O=C(O)C(F)(F)F`, the Inhibition in assay [1] was determined as 94%; in assay [2] it was 12%; in assay [3] it was 43%.
For the compound `O=C(NCCCCN1CCC(c2cccc3ccccc23)CC1)c1ccc(NC(=O)c2ccc(Cl)cc2)cc1`, the Inhibition was determined as 99% in assay [1], 39% in assay [2] and 20% in assay [3].
As for `O=C(Cn1c(CCc2cccc(F)c2F)cc(=O)c2ccccc21)N(Cc1ccc(-c2ccc(C(F)(F)F)cc2)cc1)C1CCN(CCO)CC1.O=C(O)C(O)C(O)C(=O)O`, the Inhibition in assay [1] was 91%; in assay [2], 84%; in assay [3], 82%.
Turning to `COc1ccc(CCN(C)CCOc2ccc(NC(=O)c3cccc4c(=O)c5cc(SC)ccc5[nH]c34)cc2)cc1OC`, the Inhibition in assay [1] is 97%; in assay [2] it was 82%; in assay [3], 52%.
On to `CC12CC3CC(C)(C1)CC(Nc1nc(N4CCOCC4)nc4ccccc14)(C3)C2`, for which the Inhibition was 95% in assay [1], 14% in assay [2] and 31% in assay [3].
For the compound `COc1cc(CNC[C@@H](O)[C@H](Cc2ccccc2)NC(=O)c2cc(C3CCCC3)cc(N3CCCCS3(=O)=O)c2)cc(OC)c1.Cl`, the Inhibition in assay [1] turned out to be 98%; in assay [2], 96%; in assay [3], 16%.
Taken in the same sequence, the figures for `Cc1cccc2nc(-c3ccc(-c4ccc(CNCCCNS(C)(=O)=O)cc4)s3)[nH]c12.O=C(O)C(F)(F)F` were 99%, 4% and 13%.
Take `CCCNCc1ccc(-c2ccc(CN(CCOC)C(=O)c3nn(-c4ccccc4)nc3C)cc2)nc1.O=C(O)C(F)(F)F`: the Inhibition in assay [1] is recorded as 99%; in assay [2], 71%; in assay [3] it was 18%.
Regarding `CC(Nc1nncc(-c2cccc(F)c2)n1)c1ccc(F)cc1` (stereo not given), the Inhibition in assay [1] came out at 95%; in assay [2], 89%; in assay [3], 4%.
Taken in the same sequence, the figures for `Br.CCCc1cc(OCCCOc2ccccc2)ccc1OCCCON1C(=N)N=C(N)NC1(C)C` were 94%, 96% and 68%.
As for `O=C(/C=C/c1ccc(Cl)c(Cl)c1)NCCCCCN1CCCN(C(=O)Nc2cc(Cl)cc(Cl)c2)CC1`, the Inhibition was determined as 96% in assay [1], 4% in assay [2] and 53% in assay [3].
In the case of `Br.Cc1ccc2ccccc2c1CCCON1C(=N)N=C(N)NC1(C)C`, the figures for the Inhibition in assay [1], in assay [2] and in assay [3] were 95%, 97% and 65%, respectively.
For `CCN(CC)C(=S)N/N=C1/C(=O)Nc2c(C)cccc21`, in that order: 94%, 69% and 28%.
Taken in the same sequence, the figures for `CCCN1CCN(CC(O)CNC(=O)Nc2ccc(Cl)cc2)CC1.O=C(O)C(F)(F)F` (stereo not given) were 100%, 100% and 6%.
Consider `O=C(Nc1ccc(Cl)cc1)N(CC1CC2CCC(C1)N2Cc1ccc(C(F)(F)F)cc1)c1ccc(N2CCOCC2)c(F)c1` (stereo not given), for which the values for the Inhibition in assay [1], in assay [2] and in assay [3] were 85%, 36% and 31%, respectively.
For `COc1ccc2c(c1)CCN(CCN1CCC(CNC(=O)c3ccc(-c4ccc(C#N)cc4)cc3)CC1)C2`, the Inhibition came to 100% in assay [1], 51% in assay [2] and 40% in assay [3].
For `Nc1ncnc2c1ncn2C(CO)Cc1ccc(O)cc1` (stereo not given), in that order: 93%, 0% and 0%.
Take `Cc1cccc2nc(-c3cccc(-c4ccc(NC(=O)c5ccoc5)cc4)c3)[nH]c12`: the Inhibition in assay [1] worked out at 99%; in assay [2], 56%; in assay [3], 65%.
On to `Fc1cccc2sc(Nc3nc(-c4ccccn4)cs3)nc12`, for which the Inhibition is listed as 95% in assay [1], 97% in assay [2] and 30% in assay [3].
Taken in the same sequence, the figures for `CC(C)n1c(CC2CCN(CC3CCN(C(=O)/C=C/c4ccc(Cl)c(Cl)c4)CC3)CC2)nc2ccccc21` were 100%, 23% and 19%.
For `O=C(/C=C/c1ccc(Cl)c(Cl)c1)NCCCCCN1CCCC(c2c[nH]c3ccccc23)C1` (stereo not given), in that order: 99%, 22% and 25%.
For `Cc1cc(Oc2cc(NC(=O)c3sc4ncn(Cc5ccccc5F)c(=O)c4c3C)cc([N+](=O)[O-])c2)ccc1Cl`, in that order: 94%, 24% and 2%.
Consider `FC(F)(F)Oc1ccc(-c2cnc3ccc(NCc4ccncc4)nn23)cc1`, for which the Inhibition in assay [1] stood at 97%; in assay [2], 54%; in assay [3], 19%.
Take `Nc1cccc(CNCc2ccc(-c3ccc(-c4nc5cc(C(F)(F)F)ccc5[nH]4)s3)cc2)c1.O=C(O)C(F)(F)F`: the Inhibition in assay [1] worked out at 100%; in assay [2], 98%; in assay [3], 28%.
Take `Cl.Nc1c2c(nc3ccc(C(=O)Nc4cc(I)c(O)c(I)c4)cc13)CCCC2`: the Inhibition in assay [1] came out at 96%; in assay [2], 64%; in assay [3], 14%.
Take `Cc1nc2nc(N)nc(N)c2c(C)c1Cc1ccc(C(F)(F)F)cc1.Cl`: the Inhibition in assay [1] came out at 96%; in assay [2], 22%; in assay [3], 57%.
Regarding `O=C(Nc1ccccc1)c1c[nH]cn1`, the Inhibition in assay [1] is 92%; in assay [2] it was 0%; in assay [3], 0%.
`CCC1(C)N=C(N)N=C(N)N1c1ccc(Cl)cc1.Cl` (stereo not given): the figures for the Inhibition in assay [1], in assay [2] and in assay [3] were 95%, 0% and 7%, respectively.
